20 compounds from PubChem BioAssay (NCI) can be followed below.

Test [1] can be described thus: NCI Yeast Anticancer Drug Screen. Data for the rad50 strain (AID 155).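 Note: 0% = growth of vehicle-only cultures of the same strain.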 Conditions: S. cerevisiae rad50 strain growth inhibition; at 50.0 µM; hits give high values. In short, it runs like this: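 Genetically altered yeast (DNA repair pathway); compound treatment; growth inhibition vs vehicle ctrl.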
Test [2] is described as follows: NCI Yeast Anticancer Drug Screen. Data for the mec2-1 strain (AID 157). Conditions: S. cerevisiae mec2-1 strain, at 50.0 µM, hits give high values. In outline:
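Compounds were applied to mec2-1 yeast cells. Their growth was then compared with that of vehicle-treated cultures to give growth inhibition.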

The nature of test [3]: NCI Yeast Anticancer Drug Screen. Data for the sgs1 mgt1 strain (AID 161).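 Note: 0% = growth of cultures given vehicle only.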 Conditions: S. cerevisiae sgs1 mgt1 strain, at 50.0 µM, hits give high values. In outline:
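Compounds are added to genetically altered yeast, and growth is compared with cultures given vehicle alone to give percent inhibition.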

Test [4] is described as follows: NCI Yeast Anticancer Drug Screen. Data for the cln2 rad14 strain (AID 165).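 Note: 0% = growth equal to vehicle treated cultures.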 Conditions: S. cerevisiae cln2 rad14 strain, at 50.0 µM, hits give high values. In short, it runs like this:
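Strain: cln2 rad14 yeast, altered in cell cycle control and DNA damage repair. Read-out: growth inhibition vs vehicle.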

Test [5] is described as follows: NCI Yeast Anticancer Drug Screen. Data for the bub3 strain (AID 167). Conditions: S. cerevisiae bub3 mutant strain, at 50.0 µM, hits give high values. In outline:
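Yeast carrying a defined mutation is treated with each compound, and growth is compared with that of vehicle-exposed cells to give inhibition.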

Test [6] in a line: NCI Yeast Anticancer Drug Screen. Data for the mlh1 rad18 strain (AID 175). Conditions: S. cerevisiae mlh1 rad18 strain growth inhibition; at 50.0 µM; hits give high values. In outline:
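A repair-deficient yeast strain is exposed to test compound, and growth is scored relative to vehicle-treated controls.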

“And” between values parts separate entries of the source, which are not always exact repeats. Equal values may be shown once. About 79,000 compounds went through this panel and 15% of them were active in at least one assay; those are over-represented in the sample as a whole. A number with no mark means an inactive call. The source made the active and inactive calls. Cut-off read from the data, not from the text of the source: active = growth inhibition above about 70%; inactive = the rest.

Regarding `[CH3][Sn]([CH3])([CH3])[S]C(=S)N1CCOCC1`, the growth inhibition in test [1] is 98.7% (active); in test [2] it was 90% (active); in test [3], 98.2% (active); in test [4], 94.2% (active); in test [5] it was 98.5% (active); in test [6] it was 98.5% (active).
Take `Cc1ccc(NP(=S)(Nc2ccc(C)cc2C)Nc2ccc(C)cc2C)c(C)c1`: the growth inhibition in test [1] was 18.3%; in test [2], -1.6%; in test [3] it was -3.1%; in test [4], 17.9%; in test [5] it was 2.7%; in test [6] it was 9.55%.
As for `COP12(OC)NC(=O)OC1(C(F)(F)F)c1ccccc1O2` (stereo not given), the growth inhibition is -14.9% in test [1]; -4% in test [2]; -23.9% in test [3]; -5.15% in test [4]; -28% in test [5]; -39% in test [6].
On to `CNC(=O)Oc1cccc(NC(=O)OC(C)(C)C)c1`, for which the growth inhibition in test [1] is 3.5%; in test [2], 14.8%; in test [3], 27.1%; in test [4] it was 1.45%; in test [5], 29.1%; in test [6], 15.1%.
Take `CCCCCCCCCCCCCCC(O)C1CCC(C(O)CCC(O)CCCCCC(O)CC2=CC(C)OC2=O)O1` (stereo not given): the growth inhibition in test [1] is -37.2%; in test [2] it was -33.1%; in test [3], -17.6%; in test [4], 39.8%; in test [5] it was -25.4%; in test [6], 2.7%.
For `Cn1cnc([N+](=O)[O-])c1C(=O)O`, the growth inhibition in test [1] is 7.9%; in test [2], 25.1%; in test [3] it was 20.4%; in test [4], -13.2%; in test [5] it was -17.9%; in test [6] it was 6.55%.
For the compound `O=S(=O)(O)O/N=C(\Cc1ccccc1)SC1OC(CO)C(O)C(O)C1O` (stereo not given), the growth inhibition is -2.45% in test [1]; -7.1% in test [2]; -2.55% in test [3]; -7% in test [4]; -0.75% in test [5]; -3.25% in test [6].
Turning to `Cc1cc(O)ccc1[N+](=O)[O-]`, the growth inhibition was 1.15% in test [1]; -1.2% in test [2]; 11.8% in test [3]; 9.6% in test [4]; 2.9% in test [5]; 2.95% in test [6].
Consider `c1ccc(N2CCNCC2)nc1`, for which the growth inhibition was -6.4% in test [1]; -4.3% in test [2]; 9.2% in test [3]; 6.9% in test [4]; 8.25% in test [5]; 0.15% in test [6].
In the case of `C/C=C/CC1(CCC(C)C)C(=O)NC(=O)NC1=O`, the growth inhibition is 24.4% and 26.9% in test [1]; 8.05% and -0.65% in test [2]; 9.9% and 4.75% in test [3]; -19.1% and -4.55% in test [4]; -5.4% and -2.35% in test [5]; 10.3% and 17.4% in test [6].
For the compound `CC(=O)OC1(C(C)=O)CC2(c3ccccc3)OC1(c1ccccc1)c1ccccc12` (stereo not given), the growth inhibition in test [1] was -0.55%; in test [2], 12.1%; in test [3], 9%; in test [4] it was 10.2%; in test [5], -3.9%; in test [6], 7.25%.
With `O=C(C1C(c2ccccc2)N1C1CCCCC1)C1C(c2ccccc2)N1C1CCCCC1` (stereo not given), the growth inhibition was 6% in test [1]; 17.9% in test [2]; 10.6% in test [3]; -5.1% in test [4]; -10.5% in test [5]; 8.7% in test [6].
Consider `CC1CCC2[S][Sn]3([NH]C2C1)[NH]C1CC(C)CCC1[S]3` (stereo not given), for which the growth inhibition in test [1] is 97% (active); in test [2] it was 96.5% (active); in test [3], 99.1% (active); in test [4], 95.8% (active); in test [5], 98.2% (active); in test [6] it was 96.5% (active).
Take `O=C1c2c(ccc3ccccc23)CN2CCCCC12` (stereo not given): the growth inhibition in test [1] was 42.2%; in test [2], 19.6%; in test [3], 61.9%; in test [4] it was 14%; in test [5] it was 40.4%; in test [6], 45.2%.
Regarding `NC(=O)CCCc1ccc([As]=O)cc1` (stereo not given), the growth inhibition in test [1] is -8.7%; in test [2] it was -11.9%; in test [3], -8.85%; in test [4], -27.1%; in test [5], -0.25%; in test [6] it was 9.75%.
`COc1cc(OC)cc(C(=O)Cc2c(C(=O)c3ccccc3)c3ccccc3n2C(=O)c2ccccc2)c1`: the growth inhibition in test [1] is -5.5%; in test [2] it was -6%; in test [3] it was 0.1%; in test [4], -50.3%; in test [5] it was -2.15%; in test [6] it was 3.2%.
`Cc1sc2cccc[n+]2c1C`: the growth inhibition is 5.85% in test [1]; -12.9% in test [2]; -8.95% in test [3]; -8.95% in test [4]; -3.4% in test [5]; -14.4% in test [6].
For the compound `CC(=O)OCC12CCC(C)=CC1OC1C(N(C)C)C(O)C2(C)C12CO2` (stereo not given), the growth inhibition in test [1] is 33.1%; in test [2] it was 49.6%; in test [3], 16.5%; in test [4], 39.1%; in test [5] it was 18.4%; in test [6], -16.9%.
For the compound `CN(C1CCCCC1)C1CCCCC1`, the growth inhibition in test [1] was -7.75%; in test [2], -2.05%; in test [3] it was -6.65%; in test [4], -9.85%; in test [5] it was 6.6%; in test [6] it was -8.3%.
As to `CN(N=O)C1=NC2(CCCCC2)P(=O)(NNc2ncccn2)O1` (stereo not given), the growth inhibition in test [1] is 0.9%; in test [2], -17.9%; in test [3], -15.2%; in test [4], 9.85%; in test [5], 11.2%; in test [6] it was 13.1%.
